According to the supplement of paper PMC12669032:
Values without a mark were called inactive.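 Rule for the calls: active = AUC reduced over 20% with Padj below 0.05 in at least 2 of 3 replicates; inactive = otherwise.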

These molecules were tested on Bacteroides uniformis (assay: growth AUC relative to DMSO control (median of replicates) (fraction); higher = more growth (less inhibition), active = hit call of the paper). Conditions: 20 µM; 24 h.
Procedure, shortened: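 OD600 was recorded every hour for 24 h in anaerobic monocultures of gut bacteria kept at 37 °C in mGAM, seeded at OD600 0.05 and given 20 µM compound in 1% DMSO. The area under each growth curve was scaled to the plate median of solvent-only wells, or to row and column medians for the industrial chemical plate. Before this step, the minimum OD was set to 0. Reported values are medians of three biological replicates run on separate days.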

Compound | growth AUC
Clc1ccc(Cl)cc1 | 1.01
C#CC(C)(C)NC(=O)c1cc(Cl)cc(Cl)c1 | 0.96
CC1CCCCC1NC(=O)Nc1ccccc1 (mixture of isomers) | 0.959
Cc1ccc(N=CN(C)C=Nc2ccc(C)cc2C)c(C)c1 | 1.02
CC(C)N1C(=O)c2ccccc2NS1(=O)=O | 0.977
CC1(C)CC/C(=C\c2ccc(Cl)cc2)C1(O)Cn1cncn1 (centres undefined) | 0.995
CCCN(CCCl)c1c([N+](=O)[O-])cc(C(F)(F)F)cc1[N+](=O)[O-] | 0.927
COC(=O)Nc1nc2ccccc2[nH]1 | 0.988
Cc1cc(C(F)(C(F)(F)F)C(F)(F)F)ccc1NC(=O)c1cccc(I)c1C(=O)NC(C)(C)CS(C)(=O)=O | 1.01
CC(C)OC(=O)Nc1cccc(Cl)c1 | 0.984
c1coc(-c2nc3ccccc3[nH]2)c1 | 0.968
COC(=O)c1ccccc1S(=O)(=O)NC(=O)Nc1nc(C)nc(OC)n1 | 1.03
Nc1cc(Cl)ccc1Cl | 1.03
CCSCc1ccccc1OC(=O)NC | 0.973
COP(=S)(OC)Oc1ccc([N+](=O)[O-])c(C)c1 | 0.97
CCOC(=O)/C=C(C)/C=C/C[C@@H](C)CCCC(C)C | 0.984
COc1nn(CSP(=S)(OC)OC)c(=O)s1 | 1.02
CCCCOCN(C(=O)CCl)c1c(CC)cccc1CC | 0.954
COc1ccc(C(c2ccc(OC)cc2)C(Cl)(Cl)Cl)cc1 | 0.813
CNC(=O)/C(=N/OC)c1ccccc1Oc1ccccc1 | 0.997

Compound | growth AUC
O=C(O)c1ccc(=O)[nH]c1 | 1.01
c1ccc2c(c1)ccc1c3ccccc3sc21 | 0.972
CC1(C)C(/C=C(\Cl)C(F)(F)F)C1C(=O)OC(C#N)c1cccc(Oc2ccccc2)c1 (centres undefined) | 0.993
CNC(=O)Oc1cc(C)cc(C(C)C)c1 | 1.04
CCOP(=S)(OCC)Oc1cc(Cl)c(SC)cc1Cl | 0.989
O=[N+]([O-])C(Br)(CO)CO | 0.976
Cc1c(F)c(F)c(COC(=O)[C@@H]2[C@H](/C=C(\Cl)C(F)(F)F)C2(C)C)c(F)c1F (mixture of isomers) | 1.01
COP(=S)(OC)Oc1ccc(S(C)=O)c(C)c1 (centres undefined) | 1.03
CCNc1nc(NCC)nc(SC)n1 | 1
CC(C)N(C(=O)SCC(Cl)=C(Cl)Cl)C(C)C | 0.989
CCOP(=S)(OCC)Oc1ccc([N+](=O)[O-])cc1 | 0.959
CC(C)[C@@H](Nc1ccc(C(F)(F)F)cc1Cl)C(=O)OC(C#N)c1cccc(Oc2ccccc2)c1 (some centres undefined) | 1.01
Fc1ccc(C2(Cn3cncn3)OC2c2ccccc2Cl)cc1 (centres undefined) | 0.953
CCCC1COC(Cn2cncn2)(c2ccc(Cl)cc2Cl)O1 (centres undefined) | 0.871
CCOC(=O)C(O)(c1ccc(Cl)cc1)c1ccc(Cl)cc1 | 0.991
CC#Cc1cc(C)nc(Nc2ccccc2)n1 | 0.975
CC(C)N(Cc1ccccc1)C(=O)C(C)(C)C | 0.999
O=c1oc2ccccc2c(O)c1C1CC(c2ccc(-c3ccc(Br)cc3)cc2)Cc2ccccc21 (centres undefined) | 0.86
C[N+](C)(C)CCCl.[Cl-] | 1.01
